Results filed as inconclusive are left out. Active and inactive are the calls of the source. Unless noted, the call rests on the fitted dose curve; in most records, active means well fitted curve in the direction sought with a large enough effect; inconclusive means small, poorly fitted or top-dose-only effect, or another doubt; inactive means no such curve, though single readings can be large; an effect the other way counts as inactive or inconclusive.
Legend:
[1] = qHTS assay for measurement of the activity of small molecule inhibitors on Zika virus induced Caspase-3 activity in human iPSC derived neural progenitor cells (hNPCs) (AID 1224857); further: nearly all actives have a fitted effect of over 65% in size
Summary of the method: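 Zika virus (2 FFU/cell) infection of human iPSC-derived NPCs, 6 h, following 1 h compound preincubation. Read-out: Caspase-Glo 3/7 luminescence.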

[2] = qHTS assay for measurement of the activity of small molecule inhibitors on Zika virus induced Caspase-3 activity in human astrocytoma cells (AID 1224859)
Summary of the method: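 Caspase activation in ZIKV-infected SNB-19 cells (2 FFU/cell, 6 h) measured by Caspase-Glo 3/7 luminescence after 30 min RT; compound pre-incubated 1 h; normalised to uninfected and infected controls.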

[3] = qHTS assay to identify small molecule inhibitors of chordoma cells - UCH-2 (AID 1259356); further: series mostly up to about 46 µM
[4] = target: Atrial natriuretic peptide receptor 1 (Homo sapiens) (UniProt P16066); experiment: Natriuretic polypeptide receptor (hNpr1) antagonism - Pilot screen (AID 1347049; calls by dose curve;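 further: HEK293 cells with hNpr1 and GloSensor cGMP luciferase stimulated by 0.1 nM hNppA; agonist-evoked cGMP luminescence read 20 min after hNppA addition; series mostly up to about 58 µM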)
Summary of the method: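 Cells expressing receptor plus cGMP biosensor are seeded and incubated overnight at 37C, then loaded with GloSensor reagent (2% final) at room temperature for 2 h. Library compounds go on for 30 min. A pre-read precedes agonist (hNppA, 0.1 nM final) and a 20-min readout.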

[5] = NS1 protein of Zika virus - qHTS assay to identify small molecule inhibitors in human HEK 293 cells (AID 1347053); further: series mostly up to about 46 µM; nearly all actives have a fitted effect of over 55% in size
Summary of the method: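 Read-out is a two-antibody TR-FRET for ZIKV NS1, normalized between uninfected cells and infected cells. Compound added 1 h before MR766 infection at MOI 0.5; human HEK 293 cells incubated 24 h, 37 C.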

[6] = target: T1, Tyrosine-protein phosphatase non-receptor type substrate 1 (Homo sapiens) + Leukocyte surface antigen CD47 (Homo sapiens) (UniProt P78324+Q08722); experiment: CD47-SIRPalpha protein protein interaction - LANCE assay qHTS validation (AID 1347057; active means well fitted curve in the direction sought with a large enough effect in the signal ratio, with a control signal flat, not every such curve was filed as active; the % refers to the signal ratio; further: series mostly up to about 38 µM)
Summary of the method: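 Inhibition of soluble CD47/SIRPalpha ectodomain association by titrated compounds, measured as 665/615 nm time-resolved FRET ratio after sequential 30 min room-temperature incubations.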

[7] = target: T1, Tyrosine-protein phosphatase non-receptor type substrate 1 (Homo sapiens) + Leukocyte surface antigen CD47 (Homo sapiens); experiment: CD47-SIRPalpha protein protein interaction - HTRF assay qHTS validation (AID 1347058; active means well fitted curve in the direction sought with a large enough effect in the signal ratio, not every such curve was filed as active; the % refers to the signal ratio; further: series mostly up to about 38 µM)
Summary of the method: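 Soluble extracellular domains (6His-CD47, Avi-tag-biotinylated SIRPalpha) in PBS pH 7.4 with 0.05% IGEPAL CA-630. Compounds were preincubated 30 min at RT with CD47 and anti-His-Eu, then SIRPalpha and SAV-XL665 were added. TR-FRET 665/615 ratio.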

[8] = P-glycoprotein substrates identified in KB-8-5-11 adenocarcinoma cell line, qHTS therapeutic library screen (AID 1346987); further: nearly all actives have a fitted effect of over 65% in size
Summary of the method: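 Compounds are pinned in dose-response onto KB-8-5-11 cells (500 cells/well, colchicine-free medium) and left 72 h at 37 degree C. CellTiter-Glo luminescence then yields AC50 values.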

[9] = Natriuretic polypeptide receptor (hNpr1) antagonism - Pilot counterscreen GloSensor control cell line (AID 1347045; calls by dose curve; further: series mostly up to about 38 µM)
Summary of the method: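 Control counterscreen: luciferase cGMP-biosensor HEK293 cells (no Npr1) received compound for 30 min at room temperature after GloSensor substrate loading. Luminescence was measured before and 20 min after soluble guanylyl cyclase activation by 50 uM nitroprusside.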

Measured: Potency

Sequence of Atrial natriuretic peptide receptor 1 (Homo sapiens) (P16066 whole entry, looked up): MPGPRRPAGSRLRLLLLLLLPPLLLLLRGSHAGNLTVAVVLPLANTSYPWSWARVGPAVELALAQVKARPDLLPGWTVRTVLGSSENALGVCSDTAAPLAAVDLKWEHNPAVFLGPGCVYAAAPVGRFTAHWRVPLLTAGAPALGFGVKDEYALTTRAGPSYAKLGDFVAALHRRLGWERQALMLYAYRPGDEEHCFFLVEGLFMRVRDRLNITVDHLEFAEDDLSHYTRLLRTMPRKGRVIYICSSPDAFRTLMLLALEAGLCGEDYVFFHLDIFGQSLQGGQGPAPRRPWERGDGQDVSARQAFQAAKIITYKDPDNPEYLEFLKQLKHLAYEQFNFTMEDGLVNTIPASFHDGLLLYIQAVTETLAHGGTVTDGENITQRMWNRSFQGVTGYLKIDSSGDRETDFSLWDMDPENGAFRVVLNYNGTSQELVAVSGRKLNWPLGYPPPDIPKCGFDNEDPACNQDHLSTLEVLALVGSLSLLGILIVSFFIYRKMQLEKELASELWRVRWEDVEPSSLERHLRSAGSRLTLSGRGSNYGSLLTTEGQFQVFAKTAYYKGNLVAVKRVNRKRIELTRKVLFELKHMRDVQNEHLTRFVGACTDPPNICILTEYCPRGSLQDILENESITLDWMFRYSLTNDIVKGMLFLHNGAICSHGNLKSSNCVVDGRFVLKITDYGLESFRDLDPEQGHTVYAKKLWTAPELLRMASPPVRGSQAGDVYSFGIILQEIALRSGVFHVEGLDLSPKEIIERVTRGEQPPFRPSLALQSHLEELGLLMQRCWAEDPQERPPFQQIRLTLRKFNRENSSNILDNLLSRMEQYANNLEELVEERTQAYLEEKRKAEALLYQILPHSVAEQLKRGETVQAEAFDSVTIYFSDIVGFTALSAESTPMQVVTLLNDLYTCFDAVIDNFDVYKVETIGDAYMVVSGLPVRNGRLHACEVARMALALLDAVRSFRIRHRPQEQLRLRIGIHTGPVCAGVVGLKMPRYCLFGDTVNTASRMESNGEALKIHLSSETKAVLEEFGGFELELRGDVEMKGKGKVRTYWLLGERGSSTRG
T1 sequence (P78324 whole entry, looked up, the tested form may be a part): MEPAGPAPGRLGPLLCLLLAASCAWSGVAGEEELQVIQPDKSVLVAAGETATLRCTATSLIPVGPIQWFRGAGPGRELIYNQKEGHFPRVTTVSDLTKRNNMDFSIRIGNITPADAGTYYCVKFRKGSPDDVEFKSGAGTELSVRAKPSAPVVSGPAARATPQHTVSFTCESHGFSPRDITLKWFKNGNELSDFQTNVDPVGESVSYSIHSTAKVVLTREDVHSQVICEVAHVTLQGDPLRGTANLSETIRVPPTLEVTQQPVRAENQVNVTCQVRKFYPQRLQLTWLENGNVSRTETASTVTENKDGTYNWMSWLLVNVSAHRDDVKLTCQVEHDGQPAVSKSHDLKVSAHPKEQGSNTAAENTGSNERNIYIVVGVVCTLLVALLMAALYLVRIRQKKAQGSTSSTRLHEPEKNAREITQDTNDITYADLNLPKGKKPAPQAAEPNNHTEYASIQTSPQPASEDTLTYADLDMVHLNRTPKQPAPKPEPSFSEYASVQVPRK
T1 sequence (Q08722 whole entry, looked up, the tested form may be a part): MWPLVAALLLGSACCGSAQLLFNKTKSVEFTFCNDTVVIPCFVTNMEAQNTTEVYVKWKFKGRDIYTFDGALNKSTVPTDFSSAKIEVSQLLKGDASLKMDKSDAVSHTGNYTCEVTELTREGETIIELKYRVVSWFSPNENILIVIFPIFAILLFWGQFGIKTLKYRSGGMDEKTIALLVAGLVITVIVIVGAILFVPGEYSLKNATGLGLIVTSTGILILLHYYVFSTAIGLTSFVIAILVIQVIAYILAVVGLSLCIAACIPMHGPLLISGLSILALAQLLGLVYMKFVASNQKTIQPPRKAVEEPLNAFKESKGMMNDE

NC(=O)c1ncn([C@@H]2O[C@H](CO)[C@@H](O)[C@H]2O)n1
not listed: [8] | [9]
inactive: all other assays above

CCN(CC)CCOC(=O)C1(C2CCCCC2)CCCCC1
not listed: [3]
inactive: all other assays above

CNCCC(Oc1ccc(C(F)(F)F)cc1)c1ccccc1 (stereo not given)
inactive: [1] | [2] | [3] | [5]

CNCC(O)c1ccc(O)c(O)c1 (stereo not given)
not listed: [3] | [8]
inactive: all other assays above

CC(C)(C)c1onc(OCP(=O)(O)O)c1CC(N)C(=O)O (stereo not given)
inactive: [1] | [2] | [9] | [4] | [6]

CC1=C(/C=C/C(C)=C/C=C/C(C)=C/C(=O)O)C(C)(C)CCC1
not listed: [8] | [9]
inactive: all other assays above

NC1[C@H]2CN(c3nc4c(cc3F)c(=O)c(C(=O)O)cn4-c3ccc(F)cc3F)C[C@@H]12 (stereo not given in full)
not listed: [4] | [7] | [9]
inactive: all other assays above

CC(C)(C(=O)O)c1ccc(C(O)CCCN2CCC(C(O)(c3ccccc3)c3ccccc3)CC2)cc1 (stereo not given)
inactive: [1] | [2] | [8] | [5]

CC(C)C(=O)c1c(C(C)C)nn2ccccc12
not listed: [3]
inactive: all other assays above

CN(C)CC[C@@H](c1ccc(Cl)cc1)c1ccccn1
inactive: [1] | [2] | [8] | [4] | [5]

Cc1c(O)cccc1C(=O)N[C@@H](CSc1ccccc1)[C@H](O)CN1C[C@H]2CCCC[C@H]2C[C@H]1C(=O)NC(C)(C)C
not listed: [4] | [8] | [9]
inactive: all other assays above

CCN(CC)C(C)CN1c2ccccc2Sc2ccccc21 (stereo not given)
not listed: [7] | [8]
inactive: all other assays above

CC(C)NC[C@H](O)c1ccc(O)c(O)c1
not listed: [3] | [8]
inactive: all other assays above

CN(C)CCC=C1c2ccccc2CCc2ccccc21
not listed: [3] | [5] | [8]
inactive: all other assays above

CC(C)c1c(C(=O)Nc2ccccc2)c(-c2ccccc2)c(-c2ccc(F)cc2)n1CC[C@@H](O)C[C@@H](O)CC(=O)O
not listed: [3] | [4] | [9]
inactive: all other assays above

CC(=O)OCC(=O)[C@@]1(O)CC[C@H]2[C@@H]3CCC4=CC(=O)CC[C@]4(C)[C@H]3C(=O)C[C@@]21C
not listed: [3] | [8]
inactive: all other assays above

CC(CN1c2ccccc2Sc2ccccc21)N(C)C (stereo not given)
inactive: [1] | [2] | [3] | [4] | [6]

CC1=C(CC(=O)O)c2cc(F)ccc2/C1=C\c1ccc(S(C)(=O)=O)cc1
not listed: [3] | [7]
inactive: all other assays above

C[C@H](NC(CCc1ccccc1)C(=O)O)C(=O)N1CCC[C@H]1C(=O)O (stereo not given in full)
not listed: [3] | [4] | [9]
inactive: all other assays above

C[C@]12C[C@H](O)[C@H]3[C@@H](CCC4=CC(=O)CC[C@@]43C)[C@@H]1CC[C@@H]2C(=O)CO
not listed: [8]
inactive: all other assays above

CC/C=C(\C(=O)N[C@@H]1C(=O)N2C(C(=O)OCOC(=O)C(C)(C)C)=C(COC(N)=O)CS[C@H]12)c1csc(N)n1
inactive: [1] | [2] | [8] | [5]

Source: PubChem BioAssay (NCATS)
